Compounds with a hit are over-represented: about 0.92% of the library has one in this group of screens.
RE007 growth inh: less growth of the S. pombe RE007 Vpr strain | S. pombe RE007 Vpr strain, BacTiter-Glo ATP luminescence, 24 h | Potency, µM (series often up to 92.2 µM), inactives show at the top dose activity change, negative = less growth, actives largely listed as inhibitors | actives 0.21% (n = 360,000) | AID 651644; active means well fitted falling curve with a large enough effect; inconclusive means small, poorly fitted or top-dose-only effect; inactive means no such curve, though single readings can be large or run the other way; further: on the % scale 0 is the no-effect control and ±100 the full control effect; nearly all actives have a fitted effect of over 50% in size
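Fission yeast RE007 carrying one integrated HIV-1 vpr copy, seeded at OD 0.01 in PMG+AL medium with 23 nL pinned compound. Grown 24 h at 30 degrees; viability read by BacTiter-Glo luminescence after 5 min.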
LmPK inhibitor: blocks Leishmania mexicana pyruvate kinase activity. Q27686. purified LmPK, Kinase-Glo ATP luminescence, 1 h. Potency, µM (titrated, usually from 57.5 µM), without a hit: top-dose activity change, negative = inhibition, usual class: inhibitors. actives 0.37% (n = 290,000); further: on the % scale 0 is the no-effect control and ±100 the full control effect
Target sequence (Q27686 whole entry, looked up): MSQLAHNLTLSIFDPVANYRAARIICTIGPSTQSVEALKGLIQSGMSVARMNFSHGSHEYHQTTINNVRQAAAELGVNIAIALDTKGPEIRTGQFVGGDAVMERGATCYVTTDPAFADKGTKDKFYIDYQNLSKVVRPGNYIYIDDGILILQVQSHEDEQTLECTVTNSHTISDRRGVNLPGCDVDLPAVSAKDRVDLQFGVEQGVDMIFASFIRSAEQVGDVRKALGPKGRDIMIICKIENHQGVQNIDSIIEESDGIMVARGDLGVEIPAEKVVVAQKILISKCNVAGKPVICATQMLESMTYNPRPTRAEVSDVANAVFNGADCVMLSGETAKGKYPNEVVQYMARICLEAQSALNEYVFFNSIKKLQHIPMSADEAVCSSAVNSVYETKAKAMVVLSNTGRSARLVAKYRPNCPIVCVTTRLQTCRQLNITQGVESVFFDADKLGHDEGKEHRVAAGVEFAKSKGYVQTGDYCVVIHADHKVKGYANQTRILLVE
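Purified LmPK (0.1 nM) converted ADP (0.1 mM) to ATP with PEP (0.5 mM) in imidazole buffer pH 7.2 with KCl and MgCl2, 1 h at room temperature. ATP was read by Kinase-Glo luminescence; data normalized to uninhibited and no-enzyme controls.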
AMA1 RON2 block: inhibitors of Plasmodium falciparum AMA1-RON2 interaction. AlphaScreen AMA1-biotinylated RON2 peptide binding. Potency, µM (highest dose often 58.2 µM), for inactives: at the highest dose activity change, negative = inhibition, hits mostly inhibitors. actives 0.2% (n = 360,000). AID 720542;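 further: 0% = vehicle wells and -100% = peptide control; nearly all actives have a fitted effect of over 45% in size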
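AMA1 (3D7) with his tag at 25 nM final met compounds first, then biotinylated RON2 peptide at 25 nM; detection used donor plus acceptor beads, 10 µg/mL apiece, read by AlphaScreen after 30 min at room temperature.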
TbPYK inhibitor: inhibitors of Trypanosoma brucei pyruvate kinase; Potency, µM (highest dose often 76.8 µM), for the others: at the highest dose activity, negative = inhibition, most hits filed as inhibitors; actives 0.12% (n = 410,000); AID 624173; TbPYK enzyme, Kinase-Glo Plus ATP luminescence, 45 min; Q57TT1; further: on the % scale 0 is the no-effect control and ±100 the full control effect; nearly all actives have a fitted effect of over 50% in size
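Screened from lowest to highest concentration, compounds were pinned into TbPYK/substrate mixtures, and ADP (130 uM final) was added. Plates sat at room temperature for 45 min prior to Kinase-Glo Plus detection by luminescence.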
NS1 inh: influenza NS1 inhibition. Potency, µM (highest dose often 46.1 µM), for the others: at the highest dose activity, positive = more growth. actives 0.4% (n = 270,000). AID 2326; calls by dose curve; further: actives are rising curves; nearly all actives have a fitted effect of over 50% in size
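S. cerevisiae expressing influenza A NS1, grown in glucose, washed, then diluted 1:100 into pH 6.0 -URA galactose medium with 23 nl compound. Growth recovery read as OD600; NS1-free strain serves as control.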
An asterisk follows results filed as active; ? = inconclusive; · = not tested or not shown; [ ] = dose if it differs, or a comment. Unless noted, the call rests on the fitted dose curve; in most records, active means well fitted curve in the direction sought with a large enough effect; inconclusive means small, poorly fitted or top-dose-only effect, or another doubt; inactive means no such curve, though single readings can be large; an effect the other way counts as inactive or inconclusive. Potency means the concentration at half of the fitted maximal effect.

SMILES	RE007 growth inh	LmPK inhibitor	AMA1 RON2 block	TbPYK inhibitor	NS1 inh
O=C(C#Cc1ccccc1)c1ccco1	8.91µM*	-4.0%	-5.1%	4.3%	-128.2%
O=C(C[n+]1cccc2ccccc21)c1ccccc1	-10.7%	-0.6%	1.9%	-5.2%	23.1%
CC(=O)NC(NC(=S)Nc1ccc(N=Nc2ccccc2C)cc1C)C(Cl)(Cl)Cl (stereo unspecified)	-14.2%	0.3%	-6.8%	-4.3%	-10.7%
CN(C)c1ccc(C(CNC(=O)c2ccc(C(C)(C)C)cc2)N2CCOCC2)cc1 (stereo unspecified)	·	·	·	-25.1%	·
CCCc1cc(-c2n[nH]c(=S)n2C(C)c2ccccc2)cs1 (stereo unspecified)	4.1%	22.4µM*	57.7%	-41.0%	-1.9%
NC(=O)c1ccccc1N/C=C/C(=O)c1ccccc1	-4.2%[3.69 µM]	7.94µM*	-8.1%	·	-31.6%
CCOC(=O)c1cnn2c(N)c(C#N)cnc12	21.5%	1.1%	4.5%	3.4%	-0.1%
CCc1cc(-c2n[nH]c(=S)n2Cc2ccccc2)cs1	-23.6%	10µM*	60.5%	?	-32.8%
COc1ccc(-c2ccnc3nc(-n4cccc4)nn23)cc1	-12.3%	7.1%	-25.2%	10.3%	?
CCOc1ccc(NCc2nnc(SCc3ccc(Cl)cc3)n2-c2ccccc2)cc1	·	0.7%	31.6µM*	-11.3%	-4.3%
O=C(O)c1cccc(SSc2cccc(C(=O)O)c2)c1	·	·	·	·	-5.9%
CNC(=O)c1ccc(-c2sc3nc(N4CCOCC4)c4c(c3c2N)CC(C)(C)OC4)o1	22.4%	-3.6%	-14.4%	-7.4%	21.3%
COc1ccc(OC)c(-n2c(-c3ccc(O)cc3O)n[nH]c2=S)c1	-3.9%	8.91µM*	64.0%	?	-6.9%
O=C(/C=C/c1ccccc1)NC(=S)Nc1ccc(CN2CCOCC2)cc1	-18.9%	2.8%	25.2%	-12.0%	13.2%
O=c1c(Br)ccc(Br)cc1Br	2.24µM*	·	-2.4%	-15.5%	·
COc1cc(-c2n[nH]c(=S)n2C(C)c2ccccc2)cc(OC)c1OC (stereo unspecified)	8.7%	?	88.9%	?	24.4%
COC(=O)N1C2=C(c3ccccc3[C@@H]1CC(=O)Nc1ccc3ccc4cccc5ccc1c3c45)[C@@H]1C(=O)N(c3ccccc3)C(=O)[C@@H]1[C@H](C)C2	·	-5.2%[11.5 µM]	·	·	·
C=CCN(CC=C)Cc1c(O)ccc2c1oc(=O)c1ccccc12	-15.8%	·	21.2µM*	-21.6%	·
CC1CCC/C(=N\NC(=S)NCc2ccccc2)C1 (stereo unspecified)	-6.7%	3.3%	47.1%	-6.9%	6.0%
CCOc1ccc(-c2ccc(SC)nn2)cc1	?	5.01µM*	-7.9%	?	·
CCC(=O)OC1[C@@H](N2CCCCC2)C[C@H]2[C@@H]3CC[C@H]4C[C@H](OC(C)=O)[C@@H](N5CCCCC5)C[C@]4(C)[C@H]3CC[C@]12C (stereo partly specified)	·	·	·	0.0%	·
Cc1ccc(NC(=O)C(=O)NCCc2c[nH]c3ccccc23)c(C)c1	-12.6%	-0.8%[11.5 µM]	7.6%	-4.3%	·
Cc1ccc(-c2nnc(N(C)C(=O)c3cccnc3)s2)cn1	-11.0%	-4.0%	-3.4%	-6.3%	-4.4%
CSC1=NCCN1C(=O)c1ccc(C)cc1	12.1%	-0.4%	3.5%	-1.8%	1.2%
O=C(O)c1ccc2c(c1)[C@@H]1C=CC[C@@H]1[C@H](c1ccccn1)N2	-8.7%	·	12.6µM*	-15.4%	·
SMILES	RE007 growth inh	LmPK inhibitor	AMA1 RON2 block	TbPYK inhibitor	NS1 inh
COc1ccc(-c2nc3ccc(C4=C(C)CC(=O)NN4)cc3[nH]2)cc1	·	·	·	2.8%	·
COCCCNC(=O)CN1C(=O)c2c(c3ccccc3n2C)C1c1ccc(OC)cc1 (stereo unspecified)	·	·	·	2.1%[15.4 µM]	·
C=CCN1c2ccccc2[C@]23C[C@@H](C(=O)OC)N(S(=O)(=O)c4ccc(Br)cc4)C2=NC(C(=O)OC)=C(C(=O)OC)[C@H]13	·	-3.7%[11.5 µM]	·	·	·
Fc1cccc(NCc2cn3ccccc3n2)c1	6.8%	-22.3%	3.3%	1.8%	-5.1%
COc1cc(-n2c(-c3ccccc3)n[nH]c2=S)c(OC)cc1Cl	6.9%	-9.3%	11.7%	3.55µM*	10.7%
Cc1ccc(Cl)cc1-c1ccc(C=Nc2ccc(N3CCOCC3)cc2)o1	-14.5%	0.3%	11.2µM*	-7.3%	7.2%
COC(=O)CCC(=O)OC1(C)C(=O)C=C2C=C(C3CC3)N(c3ccc(OC)cc3)C=C2C1=O (stereo unspecified)	·	-6.5%[11.5 µM]	·	·	·
CCN(CC)c1ccc(C(=C2C=CC(=[N+](CC)CC)C=C2)c2ccc(N(CC)CC)cc2)cc1	?	·	2.24µM*	?	·
Cc1cc(C)cc(N2C(=O)C=CC2=O)c1	3.16µM*	·	4.2%	12.6µM*	·
COc1ccc(N2C(=O)CC(N3CCC(O)(c4ccc(Br)cc4)CC3)C2=O)cc1 (stereo unspecified)	31.6µM*	-1.0%	13.1%	2.3%	-241.1%
CCOc1ccc2nc(Cl)c(C3CC(c4ccc(OC)cc4)=NN3S(C)(=O)=O)cc2c1 (stereo unspecified)	·	·	·	-2.1%	·
CCOc1ccc(C(=O)Nc2cc(C)ccn2)cc1	39.8µM*	?	3.9%	?	·
CCc1cc(-c2n[nH]c(=S)n2-c2ccccc2C)cs1	5.1%	28.2µM*	33.3%	?	-14.7%
O=C(NNC(=O)c1cccc(Cl)c1)NNC(=O)c1cccc(Cl)c1	7.1%	·	1.7%	7.0%	·
CCOc1ccc(CNC(=O)C2CCN(c3nnc(-n4c(C)ccc4C)s3)CC2)cc1	·	·	·	2.4%	·
CCCCn1c(-c2cc(Cl)ccc2OC)n[nH]c1=S	4.6%	12.6µM*	17.5%	?	4.3%
CCOc1ccc(C(=O)c2cn(CC(=O)Nc3ccc(C)c(C)c3)c3ccc(OCC)cc3c2=O)cc1	·	·	·	6.8%	·
O=c1ccn([C@@H]2O[C@H](COP(=O)(O)OP(=O)(O)O)[C@@H](O)[C@H]2O)c(=O)[nH]1	·	·	·	·	6.2%
COC(=O)c1cc2oc(C)cc2n1Cc1cccc(Cl)c1	·	·	·	-6.4%	·
COc1cccc(-c2cc(=O)c3cc(NC(=O)c4ccccc4)ccc3[nH]2)c1	4.9%	1.2%	-9.2%	2.5%	12.7%
O=c1c2ccccc2sn1-c1ccc(Cl)cc1Cl	44.7µM*	·	0.0%	17.8µM*	·
COc1ccc(C(=O)Cn2c(=O)n3nc(CCn4nc(C)cc4C)nc3c3cc(OC)c(OC)cc32)cc1	·	·	·	6.0%	·
CCSC1(SCC)N=C(N)C2(C#N)C(c3ccc(OC)c(OC)c3OC)C12C#N (stereo unspecified)	5.62µM*	4.2%	-9.5%	-10.7%	-23.4%
Cc1ccc(C23CC4CC(CC(NC(=O)N5CCN(C)CC5)(C4)C2)C3)cc1	12.6µM*	1.6%	7.1%	-1.7%	0.1%
